The whole screen tested about 310,000 compounds, of which about 18,000 (5.8%) were called active. Inconclusive results (about 22%) are left out. The call rests on the fitted dose curve; in most records, active means well fitted inhibition curve with a large enough effect; inconclusive means small, poorly fitted or top-dose-only effect, or another doubt; inactive means no such curve, though single readings can be large or run the other way. Many of the other results were omitted from the sample, so actives are more common in it than they were.
Assay: Primary qHTS for delayed death inhibitors of the malarial parasite plastid, 48 hour incubation
Conditions: P. falciparum luciferase growth in erythrocytes; series mostly up to 28.7 µM; activity change, negative = inhibition: at the top concentration
Outline: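 Parasite viability was followed by luminescence of a genomically integrated firefly luciferase. Cultures held 0.1% parasitemia at 2% hematocrit (final), incubated under 5% CO2 at 37 C.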
On the % scale 0 is the no-effect control and ±100 the full control effect; potency means the concentration at half of the fitted maximal effect.

Compound | activity change, negative = inhibition | Potency
COc1cc(NC(=O)NCC2CCN(Cc3ccc(C)cc3)CC2)cc(OC)c1OC | -4.11% (inactive) | 
CC(=O)c1c(C)[nH]c(C(=O)COc2ccc3c(C)cc(=O)oc3c2)c1C | -27.3% (inactive) | 
CCC(=O)Nc1ccc(S(=O)(=O)Nc2c(NC)c3ccccc3oc2=O)cc1 | -19.6% (inactive) | 
CC1(NC(=O)CCS(=O)(=O)c2ccc(Cl)cc2)CCS(=O)(=O)C1 (configuration not stated) | 4.95% (inactive) | 
CCOC(=O)C1CCCN(CCSc2ccc(C)cc2)C1 (configuration not stated) | 32.6% (inactive) | 
O=C(Nc1cccc(NC(=O)c2cccc(F)c2)c1)c1ccccc1 | 0% [at 0.00184 µM] (inactive) | 
COc1ccccc1C1=CC(=O)C[C@H](c2ccc(F)cc2)C1 | -28.2% (inactive) | 
COc1ccccc1N(C)S(=O)(=O)c1ccc(Cl)c(C(=O)Nc2ccncc2)c1 |  | 8.28 µM (active)
COc1ccc(NC(=O)CSc2nnc(Cc3ccccc3)c(=O)n2N)cc1 | -26% (inactive) | 
O=C(NC(Cc1ccccc1)C(=O)O)/C(=C\c1ccccc1)NC(=O)c1ccco1 (configuration not stated) | 33.1% (inactive) | 
C/C=C/C(=O)OCc1csc(CC(=O)Nc2ccccc2C)n1 | 24.7% (inactive) | 
CC(C)Cc1cc(C(=O)Nc2cc(Br)ccc2O)no1 |  | 1.85 µM (active)
CCOc1ccc(-c2n[nH]c(C)c2-c2ccccn2)c(O)c1 | 6.15% (inactive) | 
COc1ccc(N=Nc2c(-c3ccc(OC)cc3)[nH]oc2=O)cc1 | 14% (inactive) | 
CCCc1c(C(=O)N/N=C(\C)CCc2ccc(OC)cc2)nnn1-c1nonc1N | 25.2% (inactive) | 
COc1ccc(CCNC(=O)CSc2nnc(-c3cccc(F)c3)o2)cc1OC | -10.6% (inactive) | 
COc1ccc(C(CNC(=O)c2ccc(S(=O)(=O)Nc3ccccc3F)cc2)N(C)C)cc1 (configuration not stated) | 21.9% (inactive) | 
CCOc1ccccc1NC(=O)CCc1nnc2ccc(NCc3ccco3)nn12 | -8.77% (inactive) | 
CCCC1(C(=O)OC)NC(c2ccco2)C2C(=O)N(C)C(=O)C21 (configuration not stated) | 11.4% (inactive) | 
COc1ccc(S(=O)(=O)NNC(=O)Nc2ccc(C)cc2)c(OC)c1 | -0.777% (inactive) | 
CC(C)(C)c1cc(C(=O)NN)n(Cc2ccc(Cl)cc2Cl)n1 |  | 10.4 µM (active)
COc1cc(NC(=O)c2cccs2)ccc1NC(=O)c1ccccc1Cl | -28.4% (inactive) | 
Cc1csc(SCC(=O)N(c2ccccc2)C(C)C)n1 |  | 10.4 µM (active)
CN(C)C(=O)c1ccc(NC(=O)COC(=O)c2cc3c(s2)CCCCC3)cc1 | -7.64% (inactive) | 
CC(CCN1CCN=C1N(C)C)c1ccccc1 (configuration not stated) | -8.95% (inactive) | 
CCN(CC)CCn1cnc2c1c(=O)[nH]c(=O)n2Cc1ccccc1 | 11.6% (inactive) | 

Compound | activity change, negative = inhibition | Potency
COc1c(C)cccc1C(=O)Nc1cc(Cl)ccc1N1CCOCC1 | -1.23% (inactive) | 
O=C(O)c1ccc(NC(=O)c2cn(-c3ccccc3)nc2-c2ccc(Cl)cc2)cc1 | -13% (inactive) | 
O=C(C1=C[C@H](c2ccc(C(F)(F)F)cc2)C[C@H](OCc2ccc(CO)cc2)O1)N1CCN(Cc2ccccc2)CC1 |  | 3.7 µM (active)
CC(C)(C)c1ccc(S(=O)(=O)N2CCN(C(=O)c3ccc4c(c3)C(=O)N(Cc3ccncc3)C4=O)CC2)cc1 | -2.86% (inactive) | 
O=C(COc1ccc2c3c(c(=O)oc2c1)CCCC3)NCC(O)c1ccccc1 (configuration not stated) | 0.369% (inactive) | 
COc1cc(NS(=O)(=O)c2ccc(NC(=S)NC(=O)c3ccc(Br)cc3)cc2)ncn1 | 12.6% (inactive) | 
NC(=O)C1CCN(C(=O)COc2ccc3c4c(c(=O)oc3c2)CCC4)CC1 | -3.55% (inactive) | 
Cc1ccc(Cn2c(C)nc3c(c2=O)c2nc4ccccc4nc2n3Cc2ccco2)cc1 |  | 5.86 µM (active)
O=C(Nc1cccc(-n2cnnn2)c1)c1cccnc1 | 18.8% (inactive) | 
Cc1cccc(NC(=O)c2ccc([N+](=O)[O-])o2)c1 |  | 13.1 µM (active)
O=C(Cc1ccc([N+](=O)[O-])cc1)Nc1ccc(C(=O)N2CCOCC2)cc1 | 13.9% (inactive) | 
COc1ccc(CNc2ncnc3ccccc23)cc1 | -8.38% (inactive) | 
COc1ccc(F)cc1C(=O)COC(=O)c1n[nH]c(=O)c2ccccc12 | -8.28% (inactive) | 
O=C(Nc1ccc(O)cc1)c1ccc(NC(=O)c2ccco2)cc1 | 81.7% (inactive) | 
COc1ccc(-n2ncc3c2CC(C)(C)CC3NC(=O)CCc2c(C)nn(C)c2C)cc1 (configuration not stated) | -1.16% (inactive) | 
CCN1CCCC1CNc1ncnc2c1[nH]c1ccc(F)cc12 (configuration not stated) |  | 2.33 µM (active)
COc1ccc(OCCn2ccnc2C)cc1 | 10.7% (inactive) | 
COc1ccc(OCc2cc(C(=O)NCC3(C)COC3)no2)c(Cl)c1 | 36.9% (inactive) | 
COC(=O)c1ccc2c(C(C)(C)O)c(C(C)(C)O)[nH]c2c1 | 24.6% (inactive) | 
CC(c1ccccn1)N(C)C(=O)c1ccc2nc(Cc3cccc(Cl)c3)oc2c1 (configuration not stated) | 14% (inactive) | 
O=C(COCc1cc(-c2ccc3c(c2)OCO3)on1)N1CCN(c2cccc(Cl)c2)CC1 | 27.3% (inactive) | 
CCOCc1c(C(=O)N2CCN(Cc3ccc(Br)s3)CC2)oc2ccccc12 |  | 13.1 µM (active)
CN1CCc2cc3c(cc2[C@H]1[C@@H]1OC(=O)c2c1ccc1c2OCO1)OCO3 | -8.96% (inactive) | 
COC(=O)c1ccc(CSc2ccc(S(=O)(=O)N3CCCCC3)cn2)cc1 | -17.8% (inactive) | 
Cc1ccc(C(=O)N2CC(=O)Nc3ccc(F)cc3C2c2ccc(F)cc2)cc1 (configuration not stated) | -27.6% (inactive) | 
CN(Cc1c(F)cccc1Cl)C(=O)CNC(=O)c1ccc2c(c1)OCO2 | 24.5% (inactive) | 
